Experimental data: the supplement of paper PMC12636033
± gives the standard deviation of the averaged measurements. In all, about 33,000 sequences were measured (“E-score (rank enrichment, -0.5 to 0.5)”: median about -0.0075, highest 2% from about 0.23 on). The full list was thinned out, with the highest values kept by preference.

System: WT Max(13-93) synthetic (M65Nle)
Experiment: PBM 8-mer E-score (E-score (rank enrichment, -0.5 to 0.5)); higher = stronger preferential binding
Experimental: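 Protein binding microarray (universal PBM chip covering all 10-mers in fixed probe flanks) with chemically synthesized human Max(13-93) bHLH-LZ analogs (not full-length Max) bearing noncanonical residues (hArg, Tha, Aib, Nle at 65) and aromatic Cys staples. Read-out per 8-mer (and its reverse complement): E-score (rank-based enrichment, -0.5 to 0.5) and Z-score of median probe intensity.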

Sequence | PBM 8-mer E-score
AACCCCCT | -0.12 ± 0.022
GCCGATAA | 0.032 ± 0.051
GAGGAAAA | 0.113 ± 0.23
GAAACGGC | 0.0668 ± 0.011
CAATGGAG | 0.0245 ± 0.12
AGCGGAGG | -0.124 ± 0.11
TACATCTA | 0.0666 ± 0.053
AAAAGAGT | 0.0215 ± 0.025
CAGTATTC | 0.0983 ± 0.017
AATCATTA | 0.223 ± 0.072
AGAATAAG | -0.0395 ± 0.13
AAGTGGAG | 0.0727 ± 0.049
AATGTTGA | -0.0484 ± 0.091
AAACTACT | 0.232 ± 0.034
TAAAATAA | 0.15 ± 0.0044
ATCTTTCG | 0.0243 ± 0.034
CGCTAAGC | -0.187 ± 0.092
ACACAGAC | 0.00286 ± 0.095
AATGTCAA | 0.0117 ± 0.23
TAGGCATA | 0.0815 ± 0.076
GTGCATGA | 0.265 ± 0.012
ATTCCGGC | -0.2339 ± 0.0017
ACATTTTA | 0.297 ± 0.048
GCCCGCCC | 0.0723 ± 0.054
GAGCATAA | 0.0772 ± 0.044

Sequence | PBM 8-mer E-score
AACAATTA | 0.248 ± 0.061
AAGCACGT | 0.367 ± 0.028
TATAACCA | 0.17 ± 0.0076
AAAGTTAG | 0.127 ± 0.044
AGCACGTC | -0.118 ± 0.093
ACAGCATA | 0.00665 ± 0.081
CACACGTA | 0.0918 ± 0.056
CGATCCAG | -0.318 ± 0.024
GCATAACC | -0.0331 ± 0.022
AATACATG | 0.243 ± 0.072
CCGCCGCG | -0.0114 ± 0.016
TAAGAACA | 0.243 ± 0.099
AACAGACA | 0.184 ± 0.011
AAATATAC | 0.199 ± 0.028
ATATTTTA | 0.271 ± 0.033
CGACTTAG | -0.0474 ± 0.049
ATTAAGTG | 0.106 ± 0.19
ATATGTAC | 0.0738 ± 0.0056
TATATTAA | 0.213 ± 0.011
ATAAAGTC | 0.258 ± 0.062
TCATACGA | 0.115 ± 0.021
GTGCATCA | 0.0702 ± 0.089
AACTACAG | -0.0267 ± 0.018
TATTATAA | 0.291 ± 0.094
CTATGTGA | 0.0181 ± 0.018

Sequence | PBM 8-mer E-score
CGCTGCGC | -0.152 ± 0.14
AAACACGG | -0.0068 ± 0.091
ATCATGTC | 0.186 ± 0.057
AATCTGTC | 0.0805 ± 0.0072
CAATAAAC | 0.139 ± 0.04
GGATGGAC | 0.106 ± 0.062
CCGTCTGC | -0.0961 ± 0.0095
ACAAGCAC | 0.0152 ± 0.013
TCGTGCAA | 0.131 ± 0.057
CCATGCTC | 0.084 ± 0.019
CACCACCA | -0.0146 ± 0.046
AGTCACAT | 0.251 ± 0.0014
AGGTGCAT | 0.139 ± 0.0098
GAAACAAC | 0.034 ± 0.041
ATGTGTGA | 0.18 ± 0.12
AGCGATAA | -0.115 ± 0.023
ACAAAAAC | 0.215 ± 0.07
GACGTGCA | 0.132 ± 0.021
AATCAACA | 0.283 ± 0.051
ATGTGTTC | 0.106 ± 0.0063
GTATTTTA | 0.0179 ± 0.13
ATGTGTTG | 0.247 ± 0.035
CACGCGTA | 0.165 ± 0.036
AAATCCAC | 0.116 ± 0.058
GGGGGCTA | -0.0501 ± 0.18

Sequence | PBM 8-mer E-score
CCGATCCC | -0.173 ± 0.033
GCGTTATA | 0.108 ± 0.025
GTATCATA | 0.248 ± 0.1
ACGTTAGG | 0.107 ± 0.099
ATATATCC | 0.237 ± 0.064
AAACGTGT | 0.166 ± 0.05
TGTAAACA | 0.237 ± 0.079
ATCATCAC | 0.0578 ± 0.072
CATGTATC | 0.185 ± 0.028
GAAAGTAA | 0.267 ± 0.032
ACGCGTAT | 0.108 ± 0.0066
GCGTGGGA | 0.238 ± 0.035
TCCCGGGA | -0.251 ± 0.0053
GCAATGTA | 0.0841 ± 0.011
CGAGGAAA | 0.0336 ± 0.072
AGTTTCCC | -0.0461 ± 0.026
AAATCAAC | 0.129 ± 0.0028
ATTGAAAA | 0.254 ± 0.087
ATTAATGA | 0.264 ± 0.076
ACGAGTCG | -0.0792 ± 0.021
AGCAAGCC | -0.152 ± 0.033
GCCAATCA | 0.0501 ± 0.062
